Screening data from PubChem BioAssay.
Rows were chosen to be rich in hits. Some 1.6% of all compounds tested hit in one or more screens of this group.
KCNQ2 pot: KCNQ2 (rat) channel potentiation; O88943; CHO-K1 KCNQ2, FluxOR thallium flux fluorescence; active compounds read high; B-score at 10 µM; 0.54% of 310,000 active; AID 2239;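 active = fluorescence ratio B-score at least 3 SD of library B-scores, with initial fluorescence B-score within 3 of them, cut at about 5.3 in these data; same plate scores as AID 2156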;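 also: B-score of peak minus minimum over baseline fluorescence ratio after K+ and Tl+ stimulus; positive B-score means potentiation of KCNQ2 with more thallium influx and brighter signal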
KCNQ2 block: blocks the rat KCNQ2 potassium channel | O88943 | CHO-K1 KCNQ2, FluxOR thallium flux, 20 min; active compounds read low | B-score at 10 µM | 1.1% of 310,000 active | AID 2156;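 active = fluorescence ratio B-score at most minus 3 library SDs, with starting brightness B-score within 2 library SDs, cut at about -5.5 in these data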
Kir21 conf inh: confirmation of mouse Kir2.1 potassium channel inhibitors; shares compounds with KCNQ2 pot; Kir2.1-expressing cells, FluxOR thallium flux fluorescence; active compounds read low; Tl flux remaining, % of negative control (active compounds read low), % at 10 µM; 41% of 2,300 active;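 active = Primary-screen hit whose thallium flux fell at least 3 control SD below untreated wells in both duplicates, with normal baseline fluorescence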;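 also: 0% = blank wells without stimulus and 100% = stimulated no-compound controls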
HEK293 Tl flux: parental HEK293 activity in Kir2.1 inhibitor counter-screen | shares compounds with KCNQ2 pot | parental HEK293 cells, FluxOR thallium flux fluorescence; 0% = unstimulated blank wells | FluxOR signal as % of negative control (100 = no effect), % at 10 µM | 19% of 2,300 active | AID 2105;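 active = dye signal at least 3 control SD above or below untreated wells in both duplicates, raw fluorescence within 3, either direction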;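 also: percent is based on the flux ratio of peak minus minimum fluorescence over baseline F0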
CHO-K1 Tl ctr: alters thallium flux in parental CHO-K1 cells, KCNQ2 counter-screen. activity increase over 3SD of controls, % at 10 µM. FluxOR thallium flux fluorescence; zero = vehicle mean+3SD, 100% = vehicle-minus-blank window. 43% of 1,200 active. shares compounds with KCNQ2 pot;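 active = signal rise of at least 3 SD above the untreated control mean, in both duplicate wells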;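 also: counter screen of KCNQ2 potentiator hits so any rise reflects channel-independent effects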
KCNQ1 pot spec: tests whether KCNQ2 potentiators also act on human KCNQ1; shares compounds with KCNQ2 pot; AID 2283; 28% of 1,200 active; activation over 3SD threshold, % at 10 µM; CHO KCNQ1 stable, FluxOR thallium flux fluorescence; beyond 3SD, as % of vehicle-control signal;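 active = fluorescence ratio rise of at least 3 SD of vehicle wells above their mean, in both replicate wells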;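 also: 0% = vehicle mean plus 3 SD and 100% = vehicle minus unstimulated blank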
KCNQ2 pot confirm: confirmation of rat KCNQ2 potassium channel potentiators; shares compounds with KCNQ2 pot; CHO-KCNQ2 cells, FluxOR thallium flux fluorescence; potentiation, less the hit threshold, % at 10 µM; 68% of 1,200 active; AID 2287;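 active = fluorescence ratio rising 3 SD or more over the vehicle control mean in both replicates, plus primary screen hit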;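 also: peak minus minimum thallium fluorescence divided by baseline after K/Tl stimulus; 0% = vehicle mean plus 3 SD and 100% = vehicle minus unstimulated blank difference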
Kir2-1 sel: selectivity of KCNQ2 potentiators: effect on mouse Kir2.1. AID 2345. 2% of 1,200 active. HEK293 Kir2.1, FluxOR thallium flux fluorescence. activity over 3SD threshold, % at 10 µM. shares compounds with KCNQ2 pot;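 active = fluorescence ratio rise of at least 3 SD above the vehicle-control mean, seen in both replicates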;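 also: 0% = vehicle mean plus 3 SD and 100% = vehicle minus no-stimulus blank window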
KCNQ2 W236L pot: rat KCNQ2 W236L mutant potentiation by KCNQ2 potentiators; current increase over 3SD of negative controls (%), active compounds read high, % at 25 µM; shares compounds with KCNQ2 pot; AID 2558; 10% of 940 active; CHO KCNQ2-W236L, automated patch clamp current;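 active = current increase at least 3 SD of the untreated controls above them in both duplicate recordings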
Target sequence (O88943 whole entry W236L, looked up): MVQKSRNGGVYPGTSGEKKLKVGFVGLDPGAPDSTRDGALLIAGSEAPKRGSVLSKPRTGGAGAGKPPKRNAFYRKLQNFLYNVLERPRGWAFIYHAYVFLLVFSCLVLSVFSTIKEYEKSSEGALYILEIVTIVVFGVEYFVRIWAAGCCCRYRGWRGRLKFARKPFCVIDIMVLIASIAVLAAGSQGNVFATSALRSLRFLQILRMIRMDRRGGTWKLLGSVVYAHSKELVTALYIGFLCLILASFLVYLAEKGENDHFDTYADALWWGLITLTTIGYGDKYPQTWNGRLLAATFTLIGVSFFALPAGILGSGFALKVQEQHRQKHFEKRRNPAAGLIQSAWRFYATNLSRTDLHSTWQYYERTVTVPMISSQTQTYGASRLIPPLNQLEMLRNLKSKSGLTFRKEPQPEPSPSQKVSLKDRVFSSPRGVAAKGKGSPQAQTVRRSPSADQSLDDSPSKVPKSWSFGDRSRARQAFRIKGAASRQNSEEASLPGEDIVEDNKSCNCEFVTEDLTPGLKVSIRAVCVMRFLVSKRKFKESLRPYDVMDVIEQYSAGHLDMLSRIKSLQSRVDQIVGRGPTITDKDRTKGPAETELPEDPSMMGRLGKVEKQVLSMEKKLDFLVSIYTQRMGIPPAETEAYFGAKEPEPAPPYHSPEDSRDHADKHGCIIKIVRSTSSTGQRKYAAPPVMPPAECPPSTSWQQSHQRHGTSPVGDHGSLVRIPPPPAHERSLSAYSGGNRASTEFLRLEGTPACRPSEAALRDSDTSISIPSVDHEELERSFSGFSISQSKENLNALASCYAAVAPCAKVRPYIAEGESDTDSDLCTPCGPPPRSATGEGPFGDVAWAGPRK
* hit, by the source's call.

For Cc1ccc(Cn2c(C3CCCN3c3nc(-c4ccc(F)cc4)cs3)nc3cc(C(F)(F)F)ccc32)cc1 (centres undefined) the results were KCNQ2 block inactive.
For O=C(O)c1ccc(S(=O)(=O)N2CCCc3ccccc32)cc1 the results were KCNQ2 block inactive.
For COc1ccc(S(=O)(=O)N2CCC(C(=O)NCCC(=O)NC3CC3)CC2)cc1 the results were KCNQ2 block inactive.
Screening O=C(CCC1CCCCC1)Nc1c2c(nn1-c1ccc(F)cc1)CS(=O)C2 (centres undefined) returned KCNQ2 pot 10.5*, KCNQ2 block inactive, Kir21 conf inh inactive, HEK293 Tl flux inactive, CHO-K1 Tl ctr -31.3, KCNQ1 pot spec 19.2*, KCNQ2 pot confirm 47.3*, Kir2-1 sel -30.6 and KCNQ2 W236L pot inactive.
Screening Cn1c(C(=O)NC2CC2)cc(=O)n(C)c1=O returned KCNQ2 pot 0.25 and KCNQ2 block inactive.
CC(=O)Nc1ccc2c3c(cccc13)CC2 was read as KCNQ2 pot 1.37 and KCNQ2 block inactive.
`CCc1cc2c(N3CCN(C(=O)c4ccco4)CC3)ncnc2s1` gave KCNQ2 pot 5.72*, KCNQ2 block inactive, Kir21 conf inh inactive, HEK293 Tl flux inactive, CHO-K1 Tl ctr -7.7, KCNQ1 pot spec 35.6*, KCNQ2 pot confirm -18.1 and Kir2-1 sel -38.8.
`Cc1cccc(C(=O)N(c2ccccn2)C(C)c2ccco2)c1` (centres undefined) gave KCNQ2 block inactive.
Screening Fc1cccc(NCCc2c[nH]c3ccccc23)n1 returned KCNQ2 pot 1.11 and KCNQ2 block inactive.
For CN(C)c1ccc(-c2sc(Nc3ccccc3)n[n+]2-c2ccc(F)cc2)cc1 the results were KCNQ2 block inactive.
N=c1sccn1CC(=O)Nc1cc(S(=O)(=O)N2CCCCC2)ccc1Cl was read as KCNQ2 block inactive.
`COc1ccc(CNC(=O)[C@@H](C)NC(=O)C2CCN(C(=O)[C@@H](N)CCSC)CC2)cc1` gave KCNQ2 pot 1.11 and KCNQ2 block inactive.
For CC(C)=CCc1c(O)cc(O)c2c1OC(c1ccc(O)cc1)CC2=O (centres undefined) the results were KCNQ2 pot -7.77, KCNQ2 block -7.77*, Kir21 conf inh 62.0%* and HEK293 Tl flux inactive.
For CC(CN1CCCCC1)NC(=O)c1cccs1 (centres undefined) the results were KCNQ2 block inactive.
`CCOC(=O)/C(C(=O)Nc1ccc(Br)cc1)=C1/NC(C)(C)Cc2ccccc21` gave KCNQ2 block inactive.
Cc1ccc(S(=O)(=O)NCCNc2ccc([N+](=O)[O-])cc2C(F)(F)F)cc1 was read as KCNQ2 block inactive.
`O=C(Nc1ccc2c(c1)Cc1ccccc1-2)c1cccnc1` gave KCNQ2 block inactive.
CCOC(=O)c1c(NS(C)(=O)=O)sc2c1CCC(C)C2 (centres undefined) was read as KCNQ2 pot 2.19, KCNQ2 block inactive, Kir21 conf inh inactive and HEK293 Tl flux 178.0%*.
COc1ccccc1-c1nc(C(=O)NCC2CCCO2)cc2c1[nH]c1ccccc12 (centres undefined) was read as KCNQ2 block inactive.
Screening COc1ccc(N2CCN(S(=O)(=O)c3c(C)[nH]c(C)c3C(=O)N3CCCC3)CC2)cc1 returned KCNQ2 block inactive.
`CCN(c1ccccc1)S(=O)(=O)c1ccc(F)cc1` gave KCNQ2 block inactive, Kir21 conf inh 54.5%* and HEK293 Tl flux inactive.
COc1ccc(C(=O)N2CCC(O)(c3ccc(Cl)cc3)CC2)cc1OC was read as KCNQ2 block inactive.
For CCOC(=O)c1cccc(Nc2ncnc3ccc(C)cc23)c1 the results were KCNQ2 pot 1.71, KCNQ2 block inactive, Kir21 conf inh 52.5%* and HEK293 Tl flux inactive.
Screening O=C(Nc1cccc(O)c1)c1cc(S(=O)(=O)N2CCCC2)ccc1Cl returned KCNQ2 pot 5.31*, KCNQ2 block inactive, Kir21 conf inh inactive, HEK293 Tl flux inactive, CHO-K1 Tl ctr 39.5*, KCNQ1 pot spec -6.7, KCNQ2 pot confirm -11.8 and Kir2-1 sel -27.2.
`FC(F)(F)c1cccnc1Oc1ccc(C2=NCCS2)cc1` gave KCNQ2 pot 5.37*, KCNQ2 block inactive, Kir21 conf inh inactive, HEK293 Tl flux inactive, CHO-K1 Tl ctr -33.6, KCNQ1 pot spec 30.1*, KCNQ2 pot confirm 12.6*, Kir2-1 sel -21.1 and KCNQ2 W236L pot inactive.
Screening CC(C)CC(NC(=O)/C(=C/c1ccco1)NC(=O)c1ccc(Br)o1)C(=O)O (centres undefined) returned KCNQ2 block inactive.
COc1ccc(COC(=O)C2=C(C)NC(=O)NC2c2ccccc2)cc1 (centres undefined) was read as KCNQ2 pot 0.52 and KCNQ2 block inactive.
`C/C(=N\NC(=O)c1cc(C)nc2ccccc12)c1cccc(Cl)c1` gave KCNQ2 block inactive.
Cc1nn(-c2ccccc2)c(C)c1NC(=O)COC(=O)c1ccccc1OC(F)F was read as KCNQ2 block inactive.
Screening COc1cc2c(cc1OC)C(CSc1ccccc1C(=O)O)=NC(C)(C)C2 returned KCNQ2 block inactive.
Screening O=C(OCC(=O)C12CC3CC(CC(C3)C1)C2)c1cnccn1 returned KCNQ2 block inactive.
Cc1ccc(NC(=O)CCOc2ccccc2)c(C)c1 was read as KCNQ2 pot 6.05*, KCNQ2 block inactive, Kir21 conf inh inactive, HEK293 Tl flux inactive, CHO-K1 Tl ctr -6.3, KCNQ1 pot spec 49.3*, KCNQ2 pot confirm 5.5*, Kir2-1 sel -21.7 and KCNQ2 W236L pot inactive.
CCOC(=O)c1c(CSc2ccsc2)n(C)c2cc(Br)c(O)c(CN(C)C)c12 was read as KCNQ2 block inactive, Kir21 conf inh 60.5%* and HEK293 Tl flux 66.5%*.
Screening O=C1[C@@H]2Cc3c([nH]c4ccccc34)CN2C(=O)CN1CCCO returned KCNQ2 pot 0.73 and KCNQ2 block inactive.
For O=C(COc1cccc2ccccc12)NCc1cccnc1 the results were KCNQ2 block inactive.
`Oc1ccccc1Nc1nc(NCc2ccccc2)c2ccccc2n1` gave KCNQ2 block inactive.
Screening CCN(CC)S(=O)(=O)c1ccc(N2CCOCC2)c(NC(=O)CC23CC4CC(CC(Br)(C4)C2)C3)c1 returned KCNQ2 block inactive.
